GalR3 antagonist: GalR3 antagonists in HEK293 cells, primary screen, cell-based, fluorescence readout; AID 651719, 2012; Galanin receptor type 3 (Homo sapiens), O60755; inhibition, % at 3 µM; 0.44% of 360,000 active; HEK293 GalR3-CNG cAMP membrane potential fluorescence; galR3 body fused to GalR1 C-terminus;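 active means inhibition above the screen-wide average plus 3 SD, cut at about 13% in these data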;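 further: forskolin and galanin both at EC90 stimulate the cells; cAMP rise reported by CNG channel membrane potential dye signal; 0% = forskolin plus galanin with DMSO and 100% = forskolin alone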
aDG glyco act: activators of alpha-DG glycosylation, primary screen, uHTS, Pro5-aDG cells, AlphaScreen | alpha-DG glycosylation AlphaScreen (IIH6); 0% Pro5, 100% B10-LARGE cell signal | activation, % at 10 µM | 0.22% of 360,000 active | AID 624168, 2012;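 active means activation of at least 8% versus controls, or a plate z-score of at least 8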;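 further: Pro5 are CHO cells carrying HIG-tagged alpha-DG that lacks glycosylation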
COUP-TFII inh: NR2F2 transcriptional activity inhibitors, primary screen, cell-based, luciferase reporter, HEK293T, luminescence; COUP transcription factor 2 (Homo sapiens), P24468; HEK293T NGFI-A luciferase reporter; inhibition, % at 8.6 µM; 0.7% of 370,000 active; AID 686940, 2013;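 active means inhibition above a per-plate cutoff, mean inhibition of test wells between control levels plus 3 SD, cut at about 38% in these data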;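 further: cells cotransfected with COUP-TFII expression vector driving the NGFI-A reporter; 0% = median of COUP-TF2 test wells and 100% = reporter-only cells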
Target sequence (P24468 whole entry, looked up): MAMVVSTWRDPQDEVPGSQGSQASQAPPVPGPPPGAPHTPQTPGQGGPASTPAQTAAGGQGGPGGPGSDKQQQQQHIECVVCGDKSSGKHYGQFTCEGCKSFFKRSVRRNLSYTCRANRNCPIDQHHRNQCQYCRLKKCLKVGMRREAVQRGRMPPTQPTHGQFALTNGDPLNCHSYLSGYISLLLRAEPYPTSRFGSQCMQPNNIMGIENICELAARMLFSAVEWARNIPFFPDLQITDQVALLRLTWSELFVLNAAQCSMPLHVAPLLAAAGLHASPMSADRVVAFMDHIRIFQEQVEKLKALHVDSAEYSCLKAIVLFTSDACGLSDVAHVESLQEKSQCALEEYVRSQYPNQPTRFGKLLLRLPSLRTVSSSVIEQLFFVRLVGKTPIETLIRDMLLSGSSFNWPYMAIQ
Gli-Sufu antag: Gli-Sufu pathway antagonists, primary screen, luciferase luminescence, Sufu-KO-LIGHT cells, uHTS; AID 588413, 2011; Sufu-KO-LIGHT fibroblasts, Gli luciferase reporter luminescence; 0.74% of 340,000 active; inhibition, % at 5 µM;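 active means inhibition above about 55%, limit read from the data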;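 further: 0% = DMSO-treated cells and 100% = wells with medium but no cells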
Env fusion inh: inhibitors of HIV-1 Env-driven cell-cell fusion, primary screen, HeLa-JRFL effector, CEM21 target cells, luciferase; inhibition, % at 12.3 µM; 1.1% of 360,000 active; AID 651610, 2012;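 active means mean replicate inhibition score of at least 50 and every replicate individually at or above 50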;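 further: 0% = plate neutral controls and 100% = maraviroc near 300 nM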
Gli antag conf: Gli-SUFU pathway antagonists, confirmation, single concentration, luciferase luminescence, Sufu-KO-LIGHT cells | shares compounds with Gli-Sufu antag | Gli luciferase reporter | inhibition, % at 5 µM | 40% of 2,500 active;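 active means mean inhibition at 5 µM reaching about 45%, limit read from the data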;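 further: plate controls were DMSO-treated cells for no effect and wells lacking cells for full effect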
SufuKO cytotox: cytotoxicity in Sufu-KO-LIGHT cells, confirmation, cytotoxicity control for Gli-SUFU antagonist project, cell-based, ATP luminescence, single concentration. cytotoxicity, % at 5 µM. AID 651994, 2013. shares compounds with Gli-Sufu antag. 32% of 2,500 active;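 active means mean cytotoxicity at 5 µM above about 25%, limit read from the data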;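 further: cells exposed to compound overnight for roughly 16 to 18 hours; plate controls were DMSO wells with cells for no effect and medium without cells for full effect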
Wnt3a cs: Wnt3a reporter signal inhibition, confirmation, counter-screen for Gli-SUFU antagonist project, Wnt-LIGHT cells, luminescence, single concentration; Wnt3a-driven luciferase reporter; shares compounds with Gli-Sufu antag; AID 651995, 2013; 20% of 2,500 active; inhibition, % at 6.25 µM;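 active means mean inhibition above about 25%, limit read from the data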
GalR3 antag conf: GalR3 antagonist hit confirmation, cell-based, fluorescence, triplicate; shares compounds with GalR3 antagonist; HEK293 GalR3 CNG cAMP biosensor, membrane potential fluorescence; galR3 fused to GalR1 carboxy tail; challenged with forskolin and galanin at EC90; inhibition, % at 3 µM; 59% of 1,600 active; AID 652245, 2013;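 active means inhibition above the primary screen's cutoff, the mean inhibition of all screened compounds plus 3 SD, cut at about 13% in these data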;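 further: 0% = forskolin plus galanin and 100% = forskolin alone with DMSO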
CNG parental: nonspecific cAMP agonists in parental HEK-CNG cells, counter-screen for GalR3 antagonist project, cell-based, fluorescence, high throughput. shares compounds with GalR3 antagonist. HEK293-CNG parental cells, cAMP membrane potential fluorescence; normalised: DMSO wells 0%, forskolin wells 100%. activation, % at 3 µM. 10% of 1,600 active. AID 652268, 2013; in the data active means activation above about 1.3%
VP16 Luc counter: Gal4-VP16 luciferase reporter inhibitors, counter-screen for COUP-TFII antagonist project, cell-based, luminescence, HEK293. shares compounds with COUP-TFII inh. inhibition, % at 8.5 µM. 25% of 2,500 active. AID 687007, 2013; in the data active means inhibition above about 13%
NR2F2 inh conf: NR2F2 transcriptional activity inhibitors, confirmation, cell-based, luciferase reporter, HEK293, triplicate; 45% of 2,500 active; inhibition, % at 8.5 µM; HEK293 NGFI-A luciferase reporter, luminescence; shares compounds with COUP-TFII inh;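 active means mean inhibition over three repeats above a set limit taken from the earlier primary screen, cut at about 38% in these data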;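 further: 100% = cells given the luciferase reporter alone without the COUP-TF2 vector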
Active calls of the source: *; . = not tested or not shown; [ ] = dose if it differs, or a comment. In the library only some 2.1% were active in any assay of this set; here they are far more common.

SMILES | GalR3 antagonist | aDG glyco act | COUP-TFII inh | Gli-Sufu antag | Env fusion inh | Gli antag conf | SufuKO cytotox | Wnt3a cs | VP16 Luc counter | NR2F2 inh conf | others
COc1ccc(S(=O)(=O)NCC2CCCN(Cc3ccccc3Cl)C2)cc1 (configuration not stated) | -10.8 | 0.1 | 1.5 | 11.8 | 1.9 | . | . | . | . | .
CCC(=O)Nc1ccc2c(c1)C(=O)N(C)C[C@H](OC)[C@H](C)CN(Cc1ccncc1)[C@H](C)CO2 | . | . | . | . | -29.2[16.7 µM] | . | . | . | . | .
O=C(CCN1CCCCC1)N[C@@H]1CC[C@H](CCNC(=O)c2cc(Cl)cc(Cl)c2)O[C@@H]1CO | . | . | . | . | -85.1[16.7 µM] | . | . | . | . | .
CC(C)(C)OC(=O)NCCCCCNC(=O)c1nc[nH]c1C(=O)NCCCCCNC(=O)OC(C)(C)C | -5.6 | 0.1 | 55.0* | 55.4* | 21.1 | 29.7 | 2.1 | -25.6 | 1.9 | 33.3
COc1cccc(CN(C)C(=O)c2cc(COc3ccc4ncccc4c3)on2)c1 | 87.7* | 12.8* | 72.7* | 56.9* | 15.2 | 57.4* | 19.6 | 27.3* | -2.1 | 55.5* | GalR3 antag conf=98.8*;CNG parental=-0.1
COC(=O)c1c(-c2ccccc2OC)sc2ccc(OC)cc12 | -4.1 | -0.2 | -0.7 | -18.9 | -31.9 | . | . | . | . | .
Cc1nc2ccccn2c1C(=O)NC1CCCc2ccccc21 (configuration not stated) | -9.4 | 4.5 | 42.0* | 55.6* | -21.1 | 31.6 | 4.5 | 11.2 | 3.8 | 37.0
COc1cc(C(=O)N2CCN(c3ncnc4sc(C)c(C)c34)CC2)cc(OC)c1OC | -0.5 | 1.2 | 48.4* | 57.1* | 81.7* | 53.8* | 31.3* | -22.5 | 8.2 | 47.8*
CN(C)c1cc[n+](Cc2c(Cl)cccc2Cl)cc1 | -0.7 | -0.2 | 47.0* | 72.9* | 57.9* | 67.5* | 17.1 | 29.7* | 4.8 | 34.0
COc1ccc(CCN(C)C(=O)Cc2ccc(-c3ccccc3)cc2)cc1OC | 35.2* | 0.9 | 48.1* | 59.6* | 11.2 | 14.8 | 6.1 | -43.7 | 3.9 | 36.9 | GalR3 antag conf=62.8*;CNG parental=-0.3
O=[N+]([O-])c1ccc(-c2ccc(S(=O)(=O)NCCN3CCCC3)cc2)cc1 | 41.5* | 2.7 | 17.7 | 53.8 | 19.2 | 29.4 | 10.0 | -28.6 | . | . | GalR3 antag conf=10.4;CNG parental=0.4
CCCC#Cc1cnc2c(c1)C(=O)N([C@H](C)CO)C[C@@H](C)[C@@H](CN(C)Cc1ccncc1)O2 | . | . | . | . | 26.6[16.7 µM] | . | . | . | . | .
CCC(=O)N[C@H]1C=C[C@H](CC(=O)NCc2ccccc2OC)O[C@H]1CO | . | . | . | . | -9.2[16.7 µM] | . | . | . | . | .
